Test results: PubChem BioAssay (NCI)
The panel holds about 83,000 compounds, 20% with a hit somewhere; the sample as a whole holds those more often.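 48-hour exposure, single concentration, 96-well plates; percent growth endpoint where 0 means no net growth. Active: below 10.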 The source made the active and inactive calls.

Assays:
Experiment in all cases: NCI-60 one-dose screen, 48 h (100 = growth as untreated, 0 = no growth, -100 = all killed)
[1] = tested on: SN12C renal; details: 10 µM unless noted
[2] = tested on: UO-31 renal; details: 10 µM unless noted
[3] = tested on: TK-10 renal; details: 10 µM unless noted
[4] = tested on: ACHN renal; details: 10 µM unless noted
[5] = tested on: CAKI-1 renal; details: 10 µM unless noted
[6] = tested on: MOLT-4 leukemia; details: 10 µM unless noted
[7] = tested on: SR leukemia; details: 10 µM unless noted
[8] = tested on: RPMI-8226 leukemia; details: 10 µM
[9] = tested on: OVCAR-8 ovarian; details: 10 µM unless noted
[10] = tested on: OVCAR-5 ovarian; details: 10 µM unless noted
[11] = tested on: OVCAR-4 ovarian; details: 10 µM unless noted
[12] = tested on: SK-OV-3 ovarian; details: 10 µM
[13] = tested on: IGROV1 ovarian; details: 10 µM unless noted
[14] = tested on: OVCAR-3 ovarian; details: 10 µM unless noted
[15] = tested on: HS 578T breast; details: 10 µM unless noted
[16] = tested on: EKVX NSCLC; details: 10 µM unless noted
[17] = tested on: A498 renal; details: 10 µM unless noted
[18] = tested on: CCRF-CEM leukemia; details: 10 µM unless noted
[19] = tested on: NCI/ADR-RES ovarian; details: 10 µM unless noted

Measured: growth

CN1CCc2c(c3ccccc3c3ccccc23)C1
inactive: [1] 42.7% | [2] 42.2% | [3] 60.9% | [4] 25.7% | [5] 56.1% | [7] 20.5% | [8] 50.8% | [9] 37.3% | [10] 60% | [11] 82.1% | [12] 63% | [13] 61.4% | [14] 63.7% | [15] 82.4%
active: [6] 6.11%

Cc1ccc(S(=O)(=O)N2CCc3ccc(O)c4c3C2CCc2ccccc2-4)cc1 (centres undefined)
inactive: [16] 104% | [1] 100% | [2] 67.6% | [3] 111% | [5] 88.3% | [17] 111% | [18] 83% | [6] 77.5% | [7] 76.5% | [8] 95.8% | [9] 98.8% | [10] 110% | [11] 106% | [12] 101% | [13] 113% | [14] 99.1% | [15] 106% | [19] 104%

c1ccc2c(c1)oc1cc3c(cc12)nnc1cccn13
inactive: [1] 103% | [2] 64.9% | [3] 122% | [4] 99.8% | [5] 91.1% | [17] 111% | [18] 109% | [6] 108% | [7] 94.6% | [9] 102% | [10] 116% | [11] 107% | [12] 108% | [13] 87.4% | [14] 107% | [15] 108% | [19] 111%

COCCOC1=C(Cl)C(=O)c2ccccc2C1=O
inactive: [16] 38.9% | [1] 33.4% | [3] 97.9% | [4] 23.7% | [6] 21.7% | [9] 13.2% | [10] 31.6% | [12] 87.5% | [13] 21% | [19] 20.4%
active: [2] -20.2% | [7] 0.0172% | [11] -21.6% | [14] -13.3% | [15] 4.85%

Cc1ccc2nc(NC(=O)CSC(=S)N3CCN(C)CC3)sc2c1
inactive: [16] 98.1% | [1] 100% | [2] 78.5% | [3] 122% | [4] 100% | [17] 108% | [6] 123% | [7] 138% | [8] 106% | [9] 75.6% | [10] 105% | [11] 100% | [12] 108% | [13] 86.7% | [14] 120% | [15] 114% | [19] 89%

COC(=O)/C=C1/CCC2C3CCC4=CC(=O)C(Br)CC4(C)C3C(=O)CC12C (centres undefined)
active: [18] 5.9%
inactive: [16] 98% | [1] 82.9% | [2] 81.1% | [4] 72.5% | [5] 73.9% | [17] 117% | [6] 52.3% | [7] 33% | [8] 61.1% | [9] 63.1% | [10] 112% | [11] 67.8% | [12] 103% | [13] 25.1% | [14] 89.5% | [15] 86.7% | [19] 81.7%

CC(C)(C)[Si](C)(C)OC1[C@@H](O[Si](C)(C)C(C)(C)C)[C@@H](CNC(=O)NC(=O)C(F)(F)F)O[C@H]1n1cnc2c(NC(=O)Nc3ccccc3)ncnc21 (some centres undefined)
active: [2] -24.2% | [6] -41.7% | [7] -41.9% | [8] 4.89% | [14] -54.1%
inactive: [1] 81.1% | [4] 76.2% | [5] 16.6% | [17] 96.9% | [9] 82% | [10] 88.8% | [11] 78.4% | [12] 89.7% | [13] 71.2% | [15] 49.5%

O=C1C(OCCOc2ccccc2)=C(OCCOc2ccccc2)C(=O)c2ccccc21
inactive: [16] 103% | [1] 51.8% | [2] 46.9% | [3] 116% | [4] 73.5% | [17] 94.7% | [6] 82.9% | [7] 60.1% | [9] 86.8% | [10] 124% | [11] 44.8% | [12] 57.9% | [13] 62.7% | [14] 78.2% | [15] 60.3% | [19] 68.8%

Nc1ccccc1-c1n[nH]c(=O)[nH]c1=O
inactive: [1] 97.7% | [2] 86.8% | [4] 104% | [5] 87.5% | [17] 107% | [6] 106% | [8] 105% | [9] 105% | [10] 109% | [11] 94.3% | [12] 108% | [13] 108% | [14] 118% | [15] 92.7% | [19] 102%

CC[Si](CC)(CC)OC1[C@@H](O[Si](CC)(CC)CC)[C@@H](CNC(=O)NC)O[C@H]1n1cnc2c(NC(=O)Nc3ccccc3)ncnc21 (some centres undefined)
active: [6] -10.9% | [8] 3.35%
inactive: [1] 93.6% | [2] 40.1% | [4] 88.4% | [5] 69% | [17] 38.6% | [7] 14.8% | [9] 92.7% | [10] 93.6% | [11] 94.4% | [12] 98.2% | [13] 73.6% | [14] 66.6% | [15] 69.9% | [19] 91.8%

CNc1ccc(Br)cc1-c1n[nH]c(=O)[nH]c1=O
inactive: [1] 108% | [2] 71.3% | [4] 94.6% | [5] 76% | [17] 89.7% | [18] 102% | [6] 99.5% | [7] 103% | [8] 104% | [9] 100% | [10] 98.3% | [11] 90.9% | [12] 102% | [13] 106% | [14] 116% | [15] 84.1%

CC(=O)Nc1ccc(Sc2ccc([N+](=O)[O-])o2)cc1
active: [4] -28.1% | [8] 9.87% | [9] -1.51% | [14] -8.53%
inactive: [16] 76.4% | [1] 54.2% | [2] 24.2% | [3] 64.9% | [17] 120% | [6] 33.2% | [7] 26.1% | [10] 94.8% | [11] 23.5% | [12] 120% | [13] 42.2% | [15] 46.8% | [19] 15.9%

CC(=O)Nc1ccccc1-c1n[nH]c(=O)[nH]c1=O
inactive: [1] 104% | [2] 79.1% | [4] 95.3% | [5] 83% | [17] 87.8% | [18] 105% | [6] 109% | [7] 107% | [8] 103% | [9] 106% | [10] 96.4% | [11] 93.6% | [12] 99.1% | [13] 104% | [14] 113% | [15] 77.9% | [19] 102%

CC1=CN2C(=NC3=C(CCCC/C3=C\c3ccccc3)C2c2ccccc2)S1 (centres undefined)
inactive: [1] 96.3% | [2] 78.1% | [4] 99.5% | [5] 96.3% | [17] 117% | [6] 99.8% | [8] 112% | [9] 102% | [10] 106% | [11] 95.8% | [12] 88.5% | [13] 97.9% | [14] 110% | [15] 92.8% | [19] 100%

Clc1nc(-c2ccccn2)nc2sc3c(c12)CCCCCC3
active: [4] -20.4% | [5] -65.2%
inactive: [1] 84.9% | [2] 16.4% | [17] 118% | [6] 67.7% | [7] 66.3% | [9] 87.1% | [10] 108% | [11] 85.7% | [12] 105% | [13] 89.8% | [14] 108% | [15] 91.3% | [19] 89.3%

CC(=O)c1cc(C)c(OC(=O)c2ccccc2)c(C)c1
inactive: [1] 102% | [2] 84.3% | [4] 103% | [5] 79.3% | [17] 105% | [18] 85.4% | [6] 93.3% | [7] 82.8% | [8] 80.4% | [9] 103% | [10] 106% | [11] 91.6% | [12] 103% | [13] 123% | [14] 106% | [15] 100% | [19] 97.9%

Cc1cc(=O)[nH]n1-c1cc(Cl)ccc1N
inactive: [16] 117% | [1] 110% | [2] 89.3% | [3] 98.1% | [4] 100% | [17] 120% | [6] 112% | [7] 96.6% | [8] 106% | [9] 103% | [10] 111% | [11] 105% | [12] 98.6% | [13] 109% | [14] 124% | [15] 123% | [19] 90.6%

Oc1ccc2ccccc2c1C1NN=C(c2ccccc2)S1 (centres undefined)
inactive: [16] 27.4% | [1] 17.2% | [3] 49% | [17] 31.3% | [6] 13% | [8] 19.6% | [9] 15.6% | [10] 43.2% | [11] 22.3% | [12] 15.4% | [14] 35.1% | [15] 57.7% | [19] 19.5%
active: [2] -11.5% | [5] -1.25% | [7] 2.39%

N#Cc1c(O)c2c(c(O)c1C#N)C(=O)c1ccccc1C2=O
active: [1] 0.389% | [6] 8.65% | [9] 2.33% | [14] -9.86% | [19] 0.847%
inactive: [16] 87.3% | [2] 68.3% | [3] 87.5% | [4] 56.2% | [17] 81.9% | [18] 24.4% | [7] 15.4% | [10] 108% | [11] 10.9% | [12] 109% | [13] 23.9% | [15] 70.1%
